Inconclusive results are not listed. The source made the active and inactive calls. Unless noted, calls follow the shape of the dose curve; as a rule, active = well fitted curve in the direction sought with a large enough effect in the repeat runs; inconclusive = weak or mixed curves; inactive = no such curve, though single readings can be large; an effect the other way counts as inactive or inconclusive.
Columns and labels:
[1] = qHTS assay to identify small molecule antagonists of the thyroid receptor (TR) signaling pathway - cell viability counter screen (AID 743064); also: nearly all actives have a fitted effect of over 50% in size; also: potency is read from the fitted curve at half-maximal effect
Outline: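 Same-well viability check: GH3.TRE-Luc cells stimulated with 1 nM T3 alongside test compound for 23.5 h, followed by CellTiter-Fluor fluorescence.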

[2] = molecular target: Estrogen receptor (Homo sapiens) (UniProt P03372); assay: qHTS assay to identify small molecule antagonists of the estrogen receptor alpha (ER-alpha) signaling pathway (AID 743069; active = well fitted curve in the direction sought with a large enough effect in the signal ratio in the repeat runs, not every such curve was filed as active; the % refers to the signal ratio)
Outline: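 Beta-lactamase FRET fluorescence is read after 2 hr at room temperature with LiveBLAzer B/G substrate. Before that, ER-alpha-bla HEK293 cells sit 4 hr after plating, then receive compound plus 17beta-estradiol and incubate 18 hr at 37C.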

[3] = qHTS assay to identify small molecule antagonists of the estrogen receptor alpha (ER-alpha) signaling pathway - cell viability counter screen (AID 743074; calls by dose curve;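 also: HEK293 cells carrying ER-alpha-UAS-bla reporter stimulated with 17beta-estradiol; nearly all actives have a fitted effect of over 45% in size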)
[4] = molecular target: Estrogen receptor (Homo sapiens) (UniProt P03372); assay: qHTS assay to identify small molecule agonists of the estrogen receptor alpha (ER-alpha) signaling pathway (AID 743075; calls by dose curve;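 also: HEK293 GripTite cells with ER-alpha and UAS-driven beta-lactamase reporter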)
[5] = molecular target: Estrogen receptor (Homo sapiens) (UniProt P03372); assay: qHTS assay to identify small molecule agonists of the estrogen receptor alpha (ER-alpha) signaling pathway using the BG1 cell line (AID 743079); also: nearly all actives have a fitted effect of over 20% in size; also: potency is read from the fitted curve at half-maximal effect
[6] = qHTS assay to identify small molecule antagonists of the estrogen receptor alpha (ER-alpha) signaling pathway using the BG1 cell line (AID 743080; calls by dose curve;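 also: BG1 cells stimulated with 17beta-estradiol alongside compound; series mostly up to about 70 µM; nearly all actives have a fitted effect of over 25% in size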)
Outline: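 Luminescence from a 4×ERE-luciferase reporter in BG1-Luc-4E2 cells served as read-out. Cells, pre-cultured 5 days in stripped-serum phenol-red-free medium, were exposed to compound with 17beta-estradiol co-stimulation for 21.5 h at 37 C.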

[7] = qHTS assay to identify small molecule antagonists of the estrogen receptor alpha (ER-alpha) signaling pathway using the BG1 cell line - cell viability counter screen (AID 743081);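 also: compound given together with 17beta-estradiol as the ER stimulus; series mostly up to about 70 µM; nearly all actives have a fitted effect of over 45% in size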
Aromatase (Homo sapiens) = Aromatase (Homo sapiens) (UniProt P11511); assay: qHTS assay to identify aromatase inhibitors (AID 743083); also: series mostly up to about 70 µM; nearly all actives have a fitted effect of over 55% in size
[8] = qHTS assay to identify small molecule antagonists of the thyroid receptor (TR) signaling pathway (AID 743065); also: series mostly up to about 70 µM; nearly all actives have a fitted effect of over 55% in size
Outline: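 GH3.TRE-Luc rat pituitary cells (two TREs driving luciferase) were dosed with compound, then stimulated with 1 nM T3 (final) for 23.5 h at 37 C. ONE-Glo luminescence was the read-out, with CellTiter-Fluor fluorescence as the cytotoxicity counter-screen.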

[9] = tested on: thyroid hormone receptor (rat, GH3 cells); assay: qHTS assay to identify small molecule agonists of the thyroid receptor (TR) signaling pathway (AID 743066; calls by dose curve)

Measured: Potency

Sequence of Estrogen receptor (Homo sapiens) (P03372 whole entry, looked up): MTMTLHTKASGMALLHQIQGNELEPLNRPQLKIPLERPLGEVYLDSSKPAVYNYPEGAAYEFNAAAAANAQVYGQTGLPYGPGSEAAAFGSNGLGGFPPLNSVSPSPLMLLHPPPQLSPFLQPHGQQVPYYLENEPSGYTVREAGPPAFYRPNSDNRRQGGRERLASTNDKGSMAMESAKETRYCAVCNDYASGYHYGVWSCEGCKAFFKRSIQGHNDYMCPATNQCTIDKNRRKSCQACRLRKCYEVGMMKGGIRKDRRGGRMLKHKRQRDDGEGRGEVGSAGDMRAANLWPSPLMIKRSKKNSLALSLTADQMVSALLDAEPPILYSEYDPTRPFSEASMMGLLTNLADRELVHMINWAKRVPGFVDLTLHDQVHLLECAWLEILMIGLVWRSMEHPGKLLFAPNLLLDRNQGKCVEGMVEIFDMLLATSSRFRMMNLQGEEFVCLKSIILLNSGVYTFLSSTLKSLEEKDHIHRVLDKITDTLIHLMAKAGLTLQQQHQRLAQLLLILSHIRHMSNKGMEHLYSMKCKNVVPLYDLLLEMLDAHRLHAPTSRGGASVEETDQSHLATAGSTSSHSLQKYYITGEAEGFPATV
Sequence of Aromatase (Homo sapiens) (P11511 whole entry, looked up): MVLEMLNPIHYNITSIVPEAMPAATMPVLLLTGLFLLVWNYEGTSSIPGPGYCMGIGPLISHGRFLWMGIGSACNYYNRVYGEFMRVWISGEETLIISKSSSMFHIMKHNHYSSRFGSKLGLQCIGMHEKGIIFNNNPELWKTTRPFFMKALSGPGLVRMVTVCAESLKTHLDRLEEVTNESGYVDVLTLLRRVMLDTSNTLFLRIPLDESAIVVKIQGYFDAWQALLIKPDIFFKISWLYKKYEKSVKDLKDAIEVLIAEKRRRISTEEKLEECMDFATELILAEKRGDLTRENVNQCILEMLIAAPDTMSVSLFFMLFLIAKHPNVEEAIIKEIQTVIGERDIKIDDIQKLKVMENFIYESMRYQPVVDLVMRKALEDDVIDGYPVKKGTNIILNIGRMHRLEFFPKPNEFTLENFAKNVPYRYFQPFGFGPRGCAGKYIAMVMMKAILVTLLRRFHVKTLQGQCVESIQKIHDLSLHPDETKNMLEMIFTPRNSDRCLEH

CN(C)CCN(C)CCO
not listed: [8] | [9]
inactive: all other assays above

O=NN(CCCl)C(=O)NC1CCCCC1
inactive: [1] | [8] | [9] | [3] | [7] | Aromatase (Homo sapiens)

O/N=C/C=N/O
inactive: [1] | [8] | [9] | [3] | [7] | Aromatase (Homo sapiens)

Cc1cccc(Cl)c1
inactive: [1] | [8] | [9] | [3] | [7] | Aromatase (Homo sapiens)

CNCCS(=O)(=O)O
inactive: [1] | [8] | [9] | [3] | [7] | Aromatase (Homo sapiens)

C/C=C(\C)C(C)=O
not listed: [8] | [9]
inactive: all other assays above

C=Cc1ccc(C(C)(C)C)cc1
inactive: [1] | [8] | [9] | [3] | [7] | Aromatase (Homo sapiens)

C=CCCCCCCCC
inactive: [1] | [8] | [9] | [3] | [7] | Aromatase (Homo sapiens)

C=C(C)[C@@H]1CC=C(C)C(=O)C1
inactive: [1] | [8] | [9] | [3] | [7] | Aromatase (Homo sapiens)

C=CC(=O)OCC1CCCO1 (stereo not given)
not listed: [3] | [9]
inactive: all other assays above

O=Cc1ccccc1Cl
inactive: [1] | [8] | [9] | [3] | [7] | Aromatase (Homo sapiens)

CC(C)[C@H]1CC[C@H](C)C[C@@H]1O
inactive: [1] | [8] | [9] | [3] | [7] | Aromatase (Homo sapiens)

O=C(O)CSCC(=O)NC1CCSC1=O (stereo not given)
inactive: [1] | [8] | [9] | [3] | [7] | Aromatase (Homo sapiens)

CC(=O)CC(=O)Nc1ccc(C)cc1C
inactive: [1] | [8] | [9] | [3] | [7] | Aromatase (Homo sapiens)

CO[Si](CCCn1c(=O)n(CCC[Si](OC)(OC)OC)c(=O)n(CCC[Si](OC)(OC)OC)c1=O)(OC)OC
inactive: [1] | [8] | [9] | [3] | [7] | Aromatase (Homo sapiens)

CCCCSCCCC
inactive: [1] | [8] | [9] | [3] | [7] | Aromatase (Homo sapiens)

CCCCCC(C)O (stereo not given)
not listed: [1]
inactive: all other assays above

c1ccc2cnccc2c1
not listed: [1]
inactive: all other assays above

C=CCN1C[C@H](C(=O)N(CCCN(C)C)C(=O)NCC)C[C@@H]2c3cccc4[nH]cc(c34)C[C@H]21
active: [1] 3.76 µM
not listed: [7] | [8] | [9]
inactive: all other assays above

CCCCCCCCCOC(=O)CCCCC(=O)OCCCCCCC
inactive: [1] | [3] | [7] | Aromatase (Homo sapiens)

C[C@@H](O)C(=O)O
active: [5] 48 µM
not listed: [1]
inactive: all other assays above

C=CCCCCCCCCC(=O)OCCCC
not listed: [1]
inactive: all other assays above

CC(=O)C(C)O (stereo not given)
inactive: [1] | [3] | [7] | Aromatase (Homo sapiens)

CCCCOC(=O)[C@H](C)O
not listed: [1]
inactive: all other assays above

CN(C)CCCO[C@@H]1[C@H]2OC(C)(C)O[C@H]2O[C@@H]1C(O)CO (stereo not given in full)
not listed: [1]
inactive: all other assays above

CCC(C)OC(C)CC (stereo not given)
not listed: [1]
inactive: all other assays above

Fc1ccccc1
not listed: [1]
inactive: all other assays above

O=C(O)CCCCCC(=O)O
not listed: [1]
inactive: all other assays above

COC(=O)c1cccc(Cl)c1
not listed: [1]
inactive: all other assays above

CCC(=O)c1c(O)cc(O)cc1O
not listed: [1]
inactive: all other assays above

CCCCCCCCCCCCCCC(=O)NC(CO)CCCCCCCCCCCCCC (stereo not given)
not listed: [1]
inactive: all other assays above

CC(C)c1ccc(C=O)cc1
not listed: [1]
inactive: all other assays above

CCCC(CC)c1ccccc1 (stereo not given)
not listed: [1]
inactive: all other assays above

O=C1OCCO1
not listed: [1]
inactive: all other assays above

C=C(C)[C@@H]1CC=C(C)CC1
not listed: [5] | [8] | [9]
inactive: all other assays above

CCC(C)C(=O)OCCc1ccccc1 (stereo not given)
not listed: [1]
inactive: all other assays above

CCC(C)C(C)=O (stereo not given)
active: [5] 67 µM
not listed: [1]
inactive: all other assays above

O=Cc1cc2ccccc2o1
inactive: [1] | [3] | [7] | Aromatase (Homo sapiens)

Cc1ncc([N+](=O)[O-])n1CC(C)O (stereo not given)
not listed: [1]
inactive: all other assays above
